Activity calls are given as the source filed them.

29 molecules from PubChem BioAssay can be followed below.

Sequence of Fibroblast growth factor 10 (Homo sapiens) (O15520 whole entry, looked up): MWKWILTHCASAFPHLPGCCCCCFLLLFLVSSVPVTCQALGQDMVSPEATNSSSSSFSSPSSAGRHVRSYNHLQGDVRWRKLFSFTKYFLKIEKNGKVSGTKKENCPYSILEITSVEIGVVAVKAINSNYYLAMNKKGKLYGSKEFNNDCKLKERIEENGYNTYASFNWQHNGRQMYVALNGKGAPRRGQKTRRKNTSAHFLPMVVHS

Test system in one assay: not listed separately
Kind of assay: change in splice reporter luminescence, either direction, cell-based, HEK293, spliceosome inhibition project, primary screen (AID 1101).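 Also: HEK293 cells carrying a splicing-competent luciferase reporter gene; test concentration not given here.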 The conditions noted are these: HEK293 splicing luciferase reporter, 24 h, higher = more signal, called active from +8 up or from −8 down.
As to `CC(=O)OC[C@H]1O[C@@H](ON=C(C)CCN2CCCCc3nc(C)c(C)cc32)[C@H](OC(C)=O)[C@@H](OC(C)=O)[C@@H]1OC(C)=O`, the z-score was -1.29 (inactive).

For `O=C1C=C[C@@H](O)[C@@H]2[C@@H]3C(=O)N(c4cccc(Oc5ccccc5)c4)C(=O)[C@@H]3CC[C@@H]12`, the z-score is -0.856 (inactive).

Regarding `CCOC(=O)[C@H](CC(C)C)NC(=O)CCC1CC(OC(=O)NCCc2ccc(F)cc2)CC2(CCCC(COC(=O)NCCOC)O2)O1` (some centres undefined), the z-score is -0.0891 (inactive).

As for `CCN1C(=O)[C@H]2[C@H]3[C@H](O)[C@H](O)CC(=NOC(C)CN4CCCc5nc(C)c(C)cc54)[C@@H]3CC[C@H]2C1=O` (some centres undefined), the z-score was 0.189 (inactive).

For `CC(C)=CCCC(C)=CCON=C1[C@H]2CCn3c(=O)n(-c4ccccc4)c(=O)n3[C@H]2[C@H](O)[C@@H]2O[C@H]12`, the z-score is 1.77 (inactive).

For the molecule `O=C1C=C[C@@H](O)[C@@H]2[C@@H]3C(=O)N(Cc4ccccc4)C(=O)[C@@H]3CC[C@@H]12`, the z-score was -0.71 (inactive).

In the case of `CCCCOC(OCCCC)C(O)CSc1ccc2ccccc2c1` (centres undefined), the z-score is -0.0185 (inactive).

As for `CC[C@@H](c1ccccc1)n1c(=O)n2n(c1=O)[C@H]1[C@H](O)[C@@H]3O[C@@H]3C(=NOCc3ccccc3)[C@H]1CC2`, the z-score is 2.5 (inactive).

Consider `CC(CCN1CCCc2nc(C)c(C)cc21)=NOC[C@@H](C)[C@H](OCc1ccccc1)C(C)C`, for which the z-score is -0.81 (inactive).

Another assay addresses Fibroblast growth factor 10 (Homo sapiens) (UniProt O15520). The assay is described as follows: compounds binding fibroblast growth factor 10 – biochemical, small-molecule microarray, 635 nm fluorescence, primary screen (AID 1102). The conditions noted are these: FGF10 binding, fluorescence 635 nm, higher = more signal.
The molecule `CC(C)CN1CCc2nc(-c3ccccc3)c3c(c2C1)CO[C@@H](C)C3` returned a composite z-score of 0.929.

In the case of `COCC#Cc1ccc([C@@H]2N[C@H](C(=O)O)CC[C@H]2C)cc1`, the composite z-score stood at 0.129.

In turn, `C[C@@H](c1ccccc1)N1C(=O)[C@H]2[C@H]3[C@H](O)[C@H](O)CC(=NOC[C@@H](O)COCc4ccco4)[C@H]3CC[C@H]2C1=O` showed a composite z-score of -0.185.

As to `CCOC(=O)[C@H](CC(C)C)NC(=O)CCC1CC(OC(=O)NCc2ccc3c(c2)OCO3)CC2(CCCC(COC(=O)NCCc3ccc(Cl)cc3)O2)O1` (some centres undefined), the composite z-score is 0.525.

In the case of `C#CCCCON=C1C[C@@H](O)[C@@H](O)[C@@H]2[C@@H]3C(=O)N(C4CCCCC4)C(=O)[C@@H]3CC[C@@H]12`, the composite z-score was determined as 0.743.

`CC(C)=CCCC(C)=CCON=C1C[C@@H](O)[C@@H](O)[C@@H]2[C@@H]3C(=O)N(c4cccc(Oc5ccccc5)c4)C(=O)[C@@H]3CC[C@H]12`: the composite z-score stood at 0.411.

Molecule `COc1ccc(O[C@H]2C=C[C@@H](C#Cc3ccccc3)O[C@@H]2CO)cc1` showed a composite z-score of 0.535.

`CCCNC(=O)OC[C@H]1O[C@H](CCON=C[C@@H](NS(=O)(=O)c2ccc(C)cc2)[C@H](C)C=CCC(=O)OC)C=C[C@@H]1Oc1ccc(OC)cc1` returned a composite z-score of -0.0511.

Regarding `COC(=O)[C@H](C)NC(=O)CCC1CC(OC(=O)NCc2cccc3ccccc23)CC2(CCCC(COC(=O)NCCCN3CCCC3=O)O2)O1` (some centres undefined), the composite z-score turned out to be 0.92.

`COC(=O)[C@H](C)NC(=O)CCC1CC(OC(=O)NCCc2ccc(F)cc2)CC2(CCCC(COC(=O)NCC3CCCCC3)O2)O1` (some centres undefined) had a composite z-score of 0.938.

`COC(=O)[C@H](C)NC(=O)CCC1CC(OC(=O)NCc2ccc3c(c2)OCO3)CC2(CCCC(COC(=O)NCCc3ccc(Cl)cc3)O2)O1` (some centres undefined) had a composite z-score of 0.382.

The molecule `COc1ccc(COC(=O)NN=C2C[C@@H](O)[C@@H](O)[C@@H]3[C@@H]4C(=O)N([C@@H](C)c5ccccc5)C(=O)[C@@H]4CC[C@@H]23)cc1` yielded a composite z-score of 0.132.

In turn, `COc1ccc(O[C@H]2C=C[C@@H](c3ccccc3)O[C@@H]2COC(=O)CCC(C)=NOC[C@@H](O)COCc2ccco2)cc1` yielded a composite z-score of -2.67.

The molecule `CCN1C(=O)[C@H]2[C@H]3[C@H](O)[C@H](O)CC(=NOCC(C)C)[C@H]3CC[C@H]2C1=O` gave a composite z-score of 0.531.

Molecule `CC(=O)OC[C@H]1O[C@H](C#CCC2CCCCC2)C=C[C@@H]1OC(C)=O` returned a composite z-score of 1.04.

On to `CCN1C(=O)[C@H]2[C@H]3[C@H](O)[C@H](O)CC(=NOC[C@@H](O)[C@H]4O[C@@H]5OC(C)(C)O[C@@H]5[C@H]4O)[C@@H]3CC[C@H]2C1=O`, for which the composite z-score is 0.203.

For `C[C@@H]1CC[C@@H](C(=O)O)N[C@H]1c1cccc(N2CCOCC2)c1`, the composite z-score worked out at 0.631.

In the case of `CCOC(=O)NN=C1C[C@@H](O)[C@@H](O)[C@@H]2[C@@H]3C(=O)N(c4ccc(F)cc4F)C(=O)[C@@H]3CC[C@H]12`, the composite z-score amounted to 0.158.

Consider `CCC1=NOC(CCC2CC(OC(=O)NCc3cccc4c3OCO4)CC3(CCCC(COC(=O)NCCc4ccc(Cl)cc4)O3)O2)C1` (centres undefined), for which the composite z-score stood at 1.41.

Molecule `CCOC(=O)CCN1C(=O)[C@H]2[C@H]3[C@H](O)[C@H](O)CC(=NO[C@@H]4O[C@H](CO)[C@@H](O)[C@H](O)[C@H]4O)[C@@H]3CC[C@H]2C1=O` had a composite z-score of 1.04.
